# Hit rate of the full screen: of about 420,000 compounds, about 50,000 (12%) were called active. Not shown: some 26% with an inconclusive outcome. Many of the other results were omitted from the sample, so actives are more common in it than they were. Unmarked numbers belong to inactive results. The call rests on the fitted dose curve; in most records, active means well fitted inhibition curve with a large enough effect; inconclusive means small, poorly fitted or top-dose-only effect; inactive means flat fitted curve, though single readings scatter.
# Experiment: qHTS for Inhibitors of human tyrosyl-DNA phosphodiesterase 1 (TDP1): qHTS in cells in presence of CPT; further: nearly all actives have a fitted effect of over 55% in size
# Conditions: chicken DT40 Tdp1-/-;hTDP1 cells + 20 nM CPT, ATP luminescence, 48 h; series mostly up to 46.2 µM; activity change, negative = growth inhibition: at the top concentration
# Outline: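 Chicken DT40 Tdp1-/- cells complemented with human TDP1, 400 cells/well, exposed to compounds plus 20 nM camptothecin for at least 48 h at 37 C; viability read as ATP content by CellTiter-Glo luminescence.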
# On the % scale 0 is the no-effect control and ±100 the full control effect; potency means the concentration at half of the fitted maximal effect.
Structure (SMILES),"activity change, negative = growth inhibition [%]",Potency
CCc1ccc(C2C(C#N)=C(N)N(N(C)C)C3=C2C(=O)CCC3)s1 (stereo not given),-18.2,
CCOC(=O)NC(=O)C(=CNc1cccc(OC)c1)C(=O)NC(=O)OCC,1.35,
Cc1oc(C(N)=O)cc1COc1ccc(C(N)=O)cc1,20.8,
CSCCC(NC(=O)c1ccc(Cl)cc1Cl)C(=O)NNC(=O)c1csc(N2CCOCC2)n1 (stereo not given),4.89,
COCCn1c(=O)c(CCc2ccccc2)nc2cnc(N3CCNCC3)nc21,-6.9,
CCC1C(=O)c2ccccc2N(C)C1=O (stereo not given),15.8,
O=C(/C=C/c1ccc(Cl)cc1)Nc1ccc(S(=O)(=O)Nc2ncccn2)cc1,-4.33,
O=C(O)c1cc(S(=O)(=O)NC2CCCc3ccccc32)ccc1O (stereo not given),33.7,
CCc1ccc2oc(-c3ccc(NC(=O)c4cc5ccccc5o4)cc3)nc2c1,-21.5,
O=C(C=CC(=O)Nc1ccc(F)cc1F)Nc1ccc(F)cc1F,4.15,
CCCCN(CC)C(=O)c1ccccc1Oc1ccccc1,,20.6 µM (active)
O=S(=O)(c1ccc(F)cc1)N1CCN(Cc2ccccc2C(F)(F)F)CC1,-16,
COc1ccccc1S(=O)(=O)NCc1ccc(C(=O)N(C)Cc2ccc(F)cc2)cc1,,20.6 µM (active)
O=C(Nc1nc(-c2ccncc2)cs1)C1COc2ccccc2O1 (stereo not given),,20.6 µM (active)
c1ccc(-n2nnnc2NC2CCCCCC2)cc1,-24.8,
C=CC[n+]1c(-c2ccc(C)cc2)csc1NNC(=O)Nc1ccccc1,,10.3 µM (active)
CCOc1[nH]n(-c2ccc(Cl)cc2)c(=O)c1C=Nc1ccc(O)cc1,,5.8 µM (active)
COc1ccc(-n2c(C)nc3c(cnn3-c3ccc(F)cc3)c2=O)cc1,,23.1 µM (active)
CN1C2CCC1CC(NC(=O)c1ccc([N+](=O)[O-])cc1)C2 (stereo not given),-12.4,
COc1ccc(NC(=O)C/C(C)=N/NC(=O)c2cnccn2)cc1Cl,-9.25,
CCOC(=O)N1CCN(C(=O)CSc2nc(=O)n3cccc(C)c3n2)CC1,2.09,
Cc1csc2nc(O)c(C(=O)NCCN3CCOCC3)c(=O)n12,4.88,
Cc1c(Cl)c([N+](=O)[O-])nn1Cc1ccc(C(=O)N/N=C\c2cc(Cl)ccc2O)o1,,3.66 µM (active)
COc1ccccc1CNC(=O)CCCn1c(=O)c2ccccc2n(CC(=O)NC2CCCC2)c1=O,-22.2,

Structure (SMILES),"activity change, negative = growth inhibition [%]",Potency
Cc1ccc(C(=O)Nc2ncccc2C)cc1S(=O)(=O)N1CCOCC1,0.269,
CC(=O)Nc1ccc(-c2nc3ccccc3o2)cc1,12,
COc1ccc(S(=O)(=O)N2CCN(C)CC2)c(C)c1,3.87,
CC(=O)CC(CC(=O)NC1CCCCC1)c1ccccc1 (stereo not given),-7.82,
O=C(CNCCC1=CCCCC1)Nc1ccccc1N1CCCCCC1,,20.6 µM (active)
COc1ccc(CCNC(=O)c2ccc(NC(=O)CC3SC(N4CCCCC4)=NC3=O)cc2)cc1OC (stereo not given),-27.3,
Cc1nc(-c2ccccc2)sc1C(=O)/C=C/N(C)C,,23.1 µM (active)
COCCNC(=O)c1ccc2c(c1)ncn2-c1ccc(C)c(Cl)c1,-44.9,
Clc1ccc(C[n+]2cc(-c3ccc(Cl)cc3)n3c2CCC3)cc1,,4.61 µM (active)
COc1cccc(COC(=O)C2CCN(S(=O)(=O)c3cccs3)CC2)c1OC,-0.942,
CCOc1ccccc1C(=O)Nc1ccc(S(=O)(=O)N2CCCCC2c2cccnc2)cc1 (stereo not given),,18.4 µM (active)
Cc1nc2ccccc2n1CC(O)c1ccccc1 (stereo not given),6.8,
O=c1cnnc(Nc2ccccc2)[nH]1,-1.22,
N#C/C(=C\N1CCOCC1)S(=O)(=O)c1ccc(Cl)cc1,-4.67,
COc1ccccc1-c1cc(C(F)(F)F)nc(S(=O)(=O)CCCC(=O)Nc2cc(C)ccc2O)n1,-25.6,
O=C(c1cccc(Cl)c1)N1CCN(Cc2ccccc2)CC1,-11.1,
CC(C)(C)c1ccc(C(=O)NCCC(=O)NCc2ccco2)cc1,-27.3,
NC(=O)c1nnsc1-c1ccc(-c2snnc2C(N)=O)cc1,4.47,
Cc1c(Cl)cccc1NC(=O)C1CCCN(c2ncnc3onc(C)c23)C1 (stereo not given),,8.2 µM (active)
CC1(C)C2CCC13CS(=O)(=O)NC3C2 (stereo not given),-17.6,
CCN(CC)S(=O)(=O)c1ccc(N2CC(C(=O)NCc3cccnc3)CC2=O)cc1 (stereo not given),-1.05,
CCCCN1C(=O)C(CC(=O)NC(c2ccccc2)c2ccccc2)CC(C(=O)N2CCOCC2)=C1C (stereo not given),-7.93,
CCOC(=O)COn1c(=O)c(-c2ccc(OCC)cc2)[n+]([O-])c2ccccc21,-16.7,
CN(C)c1ccc(CNC(=O)CN2C(=O)COc3ccc(S(=O)(=O)N4CCCC4)cc32)cc1,0.598,

Structure (SMILES),"activity change, negative = growth inhibition [%]",Potency
Cc1ccsc1C(C(=O)NC1CCCCC1)N(C(=O)Cc1cccs1)C1CC1 (stereo not given),,20.6 µM (active)
O=C(Nc1nc(-c2ccc(-c3ccccc3)cc2)cs1)c1cnccn1,-2.66,
O=C(NCCc1ccccc1)c1ccc(OCCOc2ccccc2)cc1,0.389,
COC(=O)N(NC(=O)C(O)(C(C)C)C(C)C)c1ccccc1,23.2,
Cc1ccc(OCc2cc(C(=O)N(C)CCn3ccnc3C)no2)cc1C,-13.2,
COc1ccc(OC)c(NC(=O)C2CCCN2S(=O)(=O)c2cccc3nsnc23)c1 (stereo not given),-22.3,
Cc1ccc2cccc([N+](=O)[O-])c2n1,3.55,
Cc1ccc(C)c(NC(=O)COC(=O)CSc2ccccc2)c1,1.12,
COc1ccccc1CNC(=O)COC(=O)c1sc(C)nc1C,-9.67,
COC(=O)c1ccc(COc2ccc(/C=N/NC(=O)C(=O)Nc3ccc(OC)cc3)cc2OC)o1,-8.05,
COc1ccc(OCCCC(=O)Oc2ccc(OC)cc2)cc1,-9.99,
O=S(=O)(c1ccc(Cl)s1)N1CCC2(CC1)OCCO2,7.46,
Oc1cccc(/C=N/Nc2ccc(Cl)nn2)c1O,,0.092 µM (active)
O=C(CSc1nnc2ccccn12)c1ccccc1,-8.77,
Cc1ccc(N2CCN(C3=NC(=O)/C(=C\c4cccs4)S3)CC2)cc1,-11.5,
CCOC(=O)CSc1nc(C)cc2c1C(=O)OC2,1.09,
N#CCc1ccc(OC(=O)c2cccnc2)cc1,-0.983,
COC(=O)COc1ccc(S(=O)(=O)Nc2ccc(NC(C)=O)cc2)cc1,-10.2,
O=C(O)CCCCCCCCCC[n+]1ccccc1,3.14,
COc1ccccc1N(CC(=O)NC1CCCC1)C(=O)C1(C)CC(=O)N=C2C=CC(C)=CN21 (stereo not given),0.362,
COc1ccccc1-n1c(CNC(=O)c2ccccc2)nnc1SCC(=O)Nc1nnc(C)s1,-16.9,
O=C(CN(C(=O)c1csnn1)c1ccc(Br)cc1)NC1CCCC1,3.35,
